“And” between values parts separate entries of the source, which are not always exact repeats. Identical values can stand only once. The source made the active and inactive calls.
Assays:
Albumin (Bos taurus) = Albumin (Bos taurus) (UniProt P02769); assay: bovine serum albumin binders on microarray, profiling panel, artefact control for SMM control protein annotation, biochemical, small-molecule microarray, Alexa647 label, 635/667 nm fluorescence (AID 1118); conditions: BSA-A647 binding, fluorescence 635 nm, higher = more signal;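 also: score merges 667 nm emission intensity and signal-to-noise per printed compound spot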
Albumin (Bos taurus), sequence (P02769 whole entry, looked up): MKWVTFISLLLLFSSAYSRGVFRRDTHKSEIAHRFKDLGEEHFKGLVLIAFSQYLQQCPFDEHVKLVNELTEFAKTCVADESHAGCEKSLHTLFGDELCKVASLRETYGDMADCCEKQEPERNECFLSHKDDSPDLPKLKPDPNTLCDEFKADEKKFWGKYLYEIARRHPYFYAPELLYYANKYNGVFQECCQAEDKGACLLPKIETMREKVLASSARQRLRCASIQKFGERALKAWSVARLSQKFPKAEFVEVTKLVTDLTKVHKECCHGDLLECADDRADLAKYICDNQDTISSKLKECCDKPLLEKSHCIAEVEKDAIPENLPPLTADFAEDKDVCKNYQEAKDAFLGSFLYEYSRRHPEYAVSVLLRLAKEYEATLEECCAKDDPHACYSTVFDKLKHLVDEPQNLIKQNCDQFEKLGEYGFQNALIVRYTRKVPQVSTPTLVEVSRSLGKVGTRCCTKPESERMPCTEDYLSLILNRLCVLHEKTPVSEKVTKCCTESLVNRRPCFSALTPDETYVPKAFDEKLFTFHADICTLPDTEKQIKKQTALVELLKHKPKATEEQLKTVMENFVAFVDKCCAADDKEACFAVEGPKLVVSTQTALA

[1] = small-molecule microarray binders of probe aXIP, primary screen, biochemical, NeuroSMM set, 635/667 nm fluorescence (AID 1119); conditions: higher = more signal, called active from +8 up or from −8 down;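 also: probe is the protein aXip251-270 applied at 1 µg/mL to compound-printed slides; binding of probe to printed compounds measured as 667 nm fluorescence plus signal to noise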
[2] = small-molecule binders of probe aNOTCH3, primary screen, biochemical, small-molecule microarray, 635/667 nm fluorescence (AID 1120); conditions: higher = more signal;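 also: probe is a biotin-tagged antibody raised against NOTCH3 rather than NOTCH3 protein; score merges spot fluorescence near 667 nm with spot signal to noise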
[3] = small-molecule binders of probe aNOTCH2, primary screen, biochemical, small-molecule microarray, 635/667 nm fluorescence (AID 1121); conditions: higher = more signal;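 also: score merges feature fluorescence read at 667 nm with its signal to noise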
[4] = target: Carbonic anhydrase 2 (Homo sapiens) (UniProt P00918); assay: CAII small-molecule binders, profiling panel, biochemical, small-molecule microarray, Alexa647-labelled CAII (AID 1122); conditions: CAII-A647 binding fluorescence, higher = more signal
[5] = COS7 lysate on small-molecule microarray, probe aHis, 635 nm (AID 1123); conditions: COS7 cell lysate, fluorescence, higher = more signal;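 also: z-score combines 667nm fluorescence intensity with signal-to-noise per printed compound spot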
[6] = compound binding in COS7 lysate, probe aLAP1, primary screen, cell lysate, small-molecule microarray (AID 1124); conditions: probe aLAP1, fluorescence, higher = more signal;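 also: lysate comes from COS7 cells expressing LAP1 and is applied at 0.3 µg/mL; score merges spot fluorescence near 667 nm with signal-to-noise over triplicate slides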
Sam68 (KHDRBS1) = assay: Sam68 small-molecule binders, primary screen, biochemical, small-molecule microarray, 635 nm fluorescence (AID 1125); conditions: small-molecule microarray binding, higher = more signal;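 also: score merges 667 nm channel intensity with signal to noise over triplicate slides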
[7] = test system: Chordin-like protein 2 (CHRDL2); assay: CHRDL2 small-molecule binders, primary screen, biochemical, small-molecule microarray, 635 nm fluorescence (AID 1126); conditions: small-molecule microarray binding, fluorescence 635 nm; higher = more signal;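 also: printed compound slides probed with Chrdl2 protein at 4 µg/mL for 1 h at 4 C; score merges 667 nm emission intensity with signal to noise over three replicate slides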
[8] = target: Concanavalin-A (Canavalia ensiformis) (UniProt P02866); assay: ConA small-molecule binders, primary screen, artefact control for SMM control protein annotation, biochemical, small-molecule microarray, Alexa647 label, 635 nm (AID 1127); conditions: ConA-A647 binding fluorescence, higher = more signal;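 also: z combines 667 nm emission intensity with signal-to-noise across three replicate slides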
Concanavalin-A (Canavalia ensiformis), sequence (P02866 whole entry, looked up): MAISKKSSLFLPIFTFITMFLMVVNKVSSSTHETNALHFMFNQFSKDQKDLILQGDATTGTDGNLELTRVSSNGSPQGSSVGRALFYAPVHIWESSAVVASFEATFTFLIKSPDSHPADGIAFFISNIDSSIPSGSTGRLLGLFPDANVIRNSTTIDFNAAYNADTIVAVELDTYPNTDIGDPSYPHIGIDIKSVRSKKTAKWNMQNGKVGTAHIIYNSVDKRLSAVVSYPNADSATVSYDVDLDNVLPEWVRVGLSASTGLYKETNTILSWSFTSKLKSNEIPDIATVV

SMILES | composite z-score (Albumin (Bos taurus)) | composite Z-score [1] | composite z-score [2] | composite z-score [3] | composite z-score [4] | composite z-score [5] | composite z-score [6] | composite z-score (Sam68 (KHDRBS1)) | composite z-score [7] | composite z-score [8]
COC(=O)C1=C(C)N(Cc2ccccc2)C2=C(C(=O)c3ccccc3)[C@H](c3ccccc3)[C@@](O)(C(=O)OC)C(=O)N2[C@@H]1c1ccccc1 | 0.388 and 0.0897 | -0.174 (inactive) and -0.441 (inactive) | 0.177 and -0.0265 | 0.0929 and -0.171 | 0.0303 and -0.0063 | -0.224 and 0.306 | 0.0568 and 0.016 | 0.928 and 0.821 | 0.275 and 0.455 | 0.914 and 0.37
C=CCN(C(=O)C1N(CCCCCCO)C(=O)C2C(C(=O)O)C3C=CC21O3)c1ccc(OC)cc1 (stereo not given) | -0.547 and -1.14 | -0.344 (inactive) and -0.542 (inactive) | -0.577 and -0.287 | -0.0345 and -0.0148 | 0.981 and 0.391 | 3.24 and 2.93 | 1.44 and 0.066 | -0.931 and -2.13 | -2.65 and -2.43 | -0.941 and -2.04
C=CCN(CCCCC)C(=O)C1N(C(C)(C)CO)C(=O)C2C(C(=O)O)C3C=CC21O3 (stereo not given) | -0.544 and -0.85 | 0.159 (inactive) and -0.421 (inactive) | -0.484 and -0.372 | -0.112 and -0.0984 | 0.196 and 0.327 | -1.14 and -0.703 | -0.385 and 0.137 | -1.11 and -1.2 | -1.84 and -2.83 | -1.83 and -1.31
CO[C@@H]1COC(=O)CC=C[C@H](C)[C@@H](NS(=O)(=O)c2ccc(C)cc2)COC(=O)CC=C[C@@H]1C | 0.451 and -0.303 | -0.288 (inactive) and 0.209 (inactive) | 0.127 and 0.0876 | -0.0995 and -0.175 | 0.0088 and -0.407 | 0.199 and -1.12 | 0.0136 and -0.0513 | 0.762 and 0.68 | 0.685 and 1.25 | -0.0145 and -0.207
C[N+](C)(C)CCCCCCNC(=O)[C@H]1C[C@H]2C(=O)N[C@@H](CCCC[N+](C)(C)C)C(=O)N2[C@H]1c1cccc(OCCO)c1 | -0.239 and -0.101 | 0.891 (inactive) and -0.166 (inactive) | -0.0647 and 0.203 | -0.148 and 0.046 | 0.655 and 0.419 | 0.897 and 0.214 | 0.479 and 0.285 | 0.861 and 0.669 | 1.22 and 1.04 | 0.606 and 0.352
C=C[C@@H](OC)[C@H](O)c1ccc(OC)c(O)c1 | 0.346 and 0.226 | 0.767 (inactive) and -1.19 (inactive) | -0.0044 and -0.521 | -0.0212 and -0.163 | -0.189 and 0.232 | -0.0302 and 0.043 | -0.37 and -0.649 | 0.043 and -0.955 | 1.11 and -0.52 | -0.847 and -1.4
C[C@@]1([C@@H](NC(=O)Cc2ccccc2)c2ccc(-c3ccccc3)cc2)C[C@H]1C1CCCCC1 | 0.895 and 0.715 and 0.978 | 1.18 (inactive) and 0.111 (inactive) and 0.428 (inactive) | 0.767 and 1.49 and -0.137 | 0.24 and 0.797 and -0.324 | 0.426 and 0.62 and 0.464 | 0.0877 and 1.59 and 2.69 | 0.566 and 1.22 and 0.475 | 0.158 and 0.69 and 1.33 | 0.261 and -0.0345 and -0.954 | 0.956 and 0.166 and 1.12

Reference: PubChem BioAssay
